Where “and” joins values, the source holds several entries; their conditions need not be identical. Equal entries are not always repeated. Out of some 420,000 compounds screened, about 75 (0.02%) were called active. Shown is part of a subset that was picked to be rich in actives. Some compounds were tested as several samples or in several runs, with calls that do not always agree. A number with no mark means an inactive call. The call rests on the fitted dose curve; in most records, active means well fitted activation curve with a large enough effect; inconclusive means small, poorly fitted or top-dose-only effect; inactive means no such curve, though single readings can be large or run the other way.
Potency means the concentration at half of the fitted maximal effect.

This test is described as follows: qHTS for Inducers of the Endoplasmic Reticulum Stress Response (ERSR) in Human Glioma: qHTS. Further: nearly all actives have a fitted effect of over 35% in size. On activation: % of control where 0% means no effect. The settings on record: U87-MG GRP78 promoter luciferase reporter, 16 h; activation: active compounds read high. From the text:
Primary protein unfolding takes place for many diseases, including diabetes and hypoxia, , and triggers a reaction in the cells called ER stress response (ERSR). ). ERSR is designed as a repair mechanism, but ultimately leads to cell death via apoptosis if conditions triggering protein unfolding persist (1). The molecular clue to ERSR activation is the enhancement of the expression of key molecular chaperones, including the glucose regulated protein (GRP) 78. GRP78 is the main sensor for protein folding and the main actuator of the ERSR.
In a collaboration between the Southern Research Institute and the NIH Chemical Genomics Center, a cell based screen was developed that reliably uses GRP78 as a sensor to identify small molecules as inducers of ERSR. In resting conditions, GRP78 binds proteins and acts as a natural repressor. Once unfolded proteins are present in the ER, GRP78 releases some of the repressors and binds to the unfolded proteins. The release of the repressors executes the ERSR program. Using a human glioma cell line in a miniaturized, luminescent format, a high-throughput screen was developed to identify actuators of the ERSR.
(1) Soboloff, J. and S. A. Berger (2002). "Sustained ER Ca2+ depletion suppresses protein synthesis and induces activation-enhanced cell death in mast cells." J Biol Chem 277(16): 13812-20.
NIH Chemical Genomics Center [NCGC]
NIH Molecular Libraries Probe Centers Network [MLPCN]
Assay Submitter (PI): Maurizio Grimaldi, Southern Research Institute
Stable transfected human glioma cell line, U87-MG, are dispensed at density 1000 cells/well into Greiner white solid bottom 1536-well assay plates. Compounds are transferred via Kalypsys pin tool equipped with 1536-pin array (10nl slotted pins, V&P Scientific, San Diego, CA). The assay plates will be incubated for 16 hours and developed by adding appropriate quantities of the Promega Bright Glo reagent. The plates will be incubated at room temperature for 10 minutes prior to being transferred into a ViewLux high-throughput CCD imager (PerkinElmer), wherein end-point measurements of luminescence are acquired.
(Quantitative high-throughput screening tests each substance at several concentrations.)
`COc1cccc([C@H]2Oc3ccc(OC)cc3/C(=N\OCC[C@@H]3C=C[C@H](OC(C)=O)[C@H](COC(C)=O)O3)[C@@H]2O)c1`: the activation was -2.8%.
On the same count and under the same terms, with `CC(=O)c1ccc(F)c(-c2cc(C)cc3c2OC(CNC(=O)Cc2c[nH]c4ccccc24)C3)c1` (stereo not given) the figure was 0.07%; with `Cc1c(C(=O)NCC2CCCN(C)C2)cnn1-c1nccc(-c2ccco2)n1` (stereo not given), -1.59%.
`CC(O)(COc1ccccc1)c1ccc2c(c1)CN(Cc1cn[nH]c1-c1ccc(F)cc1)CCO2` (stereo not given): the activation was -3.22%.
Still for that read-out and setting: the value for `CCOC(OCC)OCC` was 3.31%; that for `COc1ccccc1C1CN(CCNC(=O)C2=CCCC2)Cc2ccccc2O1` (stereo not given) was -2%; that for `COc1cc(=O)n2c(c1C(=O)NC(C)c1ccco1)CCN(C(=O)c1cn3ccc(C)cc3n1)CC2` (stereo not given) was -2.08%.
As to `C#C[C@]1(O)CC[C@H]2[C@@H]3CCC4=CC(=O)CC[C@@H]4[C@H]3CC[C@@]21CC`, the Potency is 20 µM (active); the activation is 3.01% and -1.02%.
For `C=CCOC(=O)C(C(C)=O)C(NC(=O)OC)c1ccccc1` (stereo not given), the activation is -3.7%.
For `COc1c(O)cc2oc(-c3ccc(O)c(O)c3)cc(=O)c2c1O`, the Potency is 20 µM (active).
Regarding `CCOC(=O)[C@]1(C(/C=C/c2ccco2)NC(=O)OC)CCCC1=O` (stereo not given in full), the activation was -4.35%.
`O=C(c1ccncc1)N1CCC2(CCCN(C(c3ccccc3)c3ccccc3)C2)CC1`: the Potency was 35.5 µM (active).
Consider `Cc1ccc(Cn2cnc3c(cnn3C(C)(C)C)c2=O)c(F)c1`, for which the activation was -6.82%.
On the same count and under the same terms, the value for `CCOc1ccc2nc(N3CCCN(CCCn4cccn4)CC3)nc(C)c2c1` was 0.4%; that for `CCc1nc2cc(C(=O)NCC3CCS(=O)(=O)C3)cc(NC(=O)c3ccccc3OC)c2n1C` (stereo not given) was -5.29%; that for `COC(=O)c1ccccc1-c1cc(C)cc2c1OC(CNC(=O)C1CCOC1)C2` (stereo not given) was -1.81%.
Same read-out and setting: the value for `Cc1ccc(-c2ccc(C(=O)N3CCc4nnc(CNC(=O)c5ccccc5)n4CC3)cc2)cc1` was -3.28%; that for `Cc1cc[n+](C2CCCCC2)cc1` was 0.895%.
Still for that read-out and setting: the value for `C=C1C(=CC=C2CCC[C@]3(C)[C@@H]([C@H](C)C=C[C@H](C)C(C)C)CC[C@@H]23)C[C@@H](O)C[C@@H]1O` was -0.319%; that for `CO[C@H]1C[C@@H](O[C@@H]2[C@@H](C)O[C@@H](O[C@@H]3/C(C)=C/CC4C[C@@H](C[C@]5(C=C[C@@H](C)[C@H](C6CCCCC6)O5)O4)OC(=O)[C@@H]4C=C(C)[C@@H](O)[C@H]5OC/C(=C\C=C\[C@@H]3C)[C@]54O)C[C@H]2OC)O[C@@H](C)[C@@H]1O` was -9.58%.
As to `COc1c(O)c2c(=O)cc(OC)c3c4c(OC)cc(=O)c5c(O)c(OC)c6c(c(c1C[C@@](C)(O)[C@H]6C(C)=O)c23)c54`, the activation is -6.89%.
`CC(=O)OC[C@H]1O[C@@H](O[C@H]2[C@H](O)[C@@H](OC(=O)c3ccccc3C(=O)O)[C@H](O)O[C@@H]2COC(C)=O)[C@H](O)[C@@H](OC(=O)c2ccccc2C(=O)O)[C@@H]1O`: the activation was -0.805%.
The same measure, in the same setting: the value for `CN(C)c1ccc(/C=C/C=C/c2ccnc3ccccc23)cc1` was -3.58%; that for `Cc1nc2cc(NC(=O)[C@@H]3C[C@@H](Sc4ccccn4)CN3Cc3ccccc3C)ccc2s1` was -3.4%.
Same read-out and setting: with `CCc1noc(C)c1C(=O)NCCN1Cc2cc(OC)ccc2OC(CC)C1` (stereo not given) the figure was -4.48%; with `COc1cc(C[C@H]2NCCc3cc(O)c(O)cc32)cc(OC)c1OC`, -2.86%.
The same measure, in the same setting: with `COc1cc(C)c(CN2CCc3nnc(C(C)NC(=O)c4cccnc4)n3CC2)cc1C` (stereo not given) the figure was -0.402%.
Take `O=C1c2c(O)cccc2[C@@H]([C@@H]2O[C@H](CO)[C@@H](O)[C@H](O)[C@H]2O)c2cc(CO)cc(O)c21`: the activation is -3.93%.
Same read-out and setting: the value for `O=c1cc(-c2ccc(O)cc2)oc2c(-c3cc(-c4cc(=O)c5c(O)cc(O)cc5o4)ccc3O)c(O)ccc12` was -1.39%; that for `O=C1NC(CC(=O)N2CCC(n3c(C4CCC4)nc4cccnc43)CC2)c2ccccc21` (stereo not given) was -7.83%; that for `CC[C@H](C)[C@H](NC(=O)[C@@H](N)CCC(=O)O)C(=O)N[C@@H](CC(C)C)C(=O)N[C@@H](CC(=O)O)C(=O)N[C@H](C(=O)N1CCC[C@H]1C(=O)N[C@@H](CO)C(=O)N[C@H](C(=O)O)[C@@H](C)O)C(C)C` was -2.27%.
Same read-out and setting: with `CN(C)c1ccc(CN2CCOc3ccc(CN4CCC(O)(c5cccnc5)CC4)cc3C2)cc1` the figure was -1.82%; with `CN1[C@H]2CC(OC(=O)[C@@H](CO)c3ccccc3)C[C@H]1[C@H]1O[C@H]12` (stereo not given in full), -4%.
Same read-out and setting: with `Cc1ccc(/C=C(\C#N)C(=O)Nc2cc(C)ccc2C)cc1` the figure was -3.56%; with `Cc1[nH]c2c(C(=O)NCC3Cc4cccc(-c5cccnc5)c4O3)cccc2c1C` (stereo not given), -3.83%; with `COc1cc(=O)n2c(c1C(=O)NC(C)c1ccco1)CCN(Cc1cc(C)cc(C)c1)CC2` (stereo not given), -3.17%.
For the molecule `COC(=O)C(C(=O)OC)[C@@H]1CCCC(=O)C1`, the activation was -5.46%.
Same read-out and setting: with `COc1ccc(COC(=O)N/N=C2/C[C@@H](O)[C@@H](O)[C@@H]3[C@@H]4C(=O)N([C@@H](C)c5ccccc5)C(=O)[C@H]4CC[C@@H]23)cc1` the figure was -1.75%.
Still for that read-out and setting: the value for `CO[C@@H]1COC(=O)[C@H](Cc2ccccc2)NC(=O)C/C=C\[C@@H](C)[C@H](OC)COC(=O)[C@@H](C)NC(=O)C/C=C\[C@H]1C` was -5.06% and -3.17%; that for `CCOCCOC(=O)C(C)Oc1ccc(Oc2ncc(C(F)(F)F)cc2Cl)cc1` (stereo not given) was 3.45%; that for `CO[C@H]1COC(=O)[C@H](Cc2ccccc2)NC(=O)C/C=C\[C@@H](C)[C@H](OC)COC(=O)C/C=C\[C@@H]1C` was -4.82%.
Same read-out and setting: with `COc1cccc(CN2CCC3(CC2)c2ccccc2[C@@H](NC(=O)c2ccccc2OC)[C@@H]3O)c1` the figure was -2.93%; with `Cn1c(=O)c(CCc2ccccc2)nc2cnc(Nc3ccccc3)nc21`, -3.93%; with `Cc1ccc(-c2ccnc(-n3ncc(C(=O)N(C)Cc4cccc5ncccc45)c3C3CC3)n2)o1`, -4.64%.
Turning to `CC1(C)[C@H](O[C@H]2O[C@H](C(=O)O)[C@@H](O)[C@H](O)[C@H]2O[C@@H]2O[C@H](C(=O)O)[C@@H](O)[C@H](O)[C@H]2O)CC[C@@]2(C)[C@H]1CC[C@]1(C)[C@H]2C(=O)C=C2[C@H]3C[C@@](C)(C(=O)O)CC[C@]3(C)CC[C@]21C`, the activation was -2.51%.
Same read-out and setting: with `COc1ccc(-n2c(CNC(=O)c3cc(C(F)(F)F)ccc3Cl)nnc2SC)cc1` the figure was -6.93%; with `COc1ccccc1-c1nc(NCc2cccs2)c2ccccc2n1`, -5.15%.
The same measure, in the same setting: with `COc1ccc(C)cc1N1C(=O)[C@@H]2C[C@H]1CN2Cc1cccc(OC)c1O` the figure was -3.49%.
The same measure, in the same setting: the value for `COc1ccccc1-c1ccnc(-n2ncc(C(=O)NCCc3ccncc3)c2C)n1` was -0.593%; that for `C#CCC(C(=O)OC)(C(=O)OC)C(C[N+](=O)[O-])c1ccccc1` (stereo not given) was -5.05%.
Regarding `O=C(NCCN1CCOCC1)c1cnn(-c2nccc(-c3cccs3)n2)c1C1CC1`, the activation was -4.37%.
Same read-out and setting: with `COC(=O)[C@@H]1CC[C@H](C)[C@@H](c2ccc(C)cc2)N1C(=O)c1ccc(/C=N\OC[C@@H](O)COCc2ccco2)cc1` the figure was 3.64%; with `C[N+](C)(CCOc1ccccc1)Cc1cccs1` (tested in a mixture with another compound), -5.19%; with `COc1ccc2c(c1)NC(=O)C2CC(=O)N1CCOc2c(cc(-c3cnc4ccccc4c3)cc2OC)C1` (stereo not given), -6.72%.
Same read-out and setting: the value for `COC(=O)c1ccccc1C(=O)NCc1nc(N2CCCC2)c2cccc(C)c2n1` was -2.48%.
Still for that read-out and setting: the value for `CCC(C)C1OC2(C=CC1C)CC1CC(C/C=C(/C)C(OC3CC(OC)C(OC4CC(OC)C(NC(C)=O)C(C)O4)C(C)O3)C(C)/C=C\C=C3\COC4C(O)C(C)=CC(C(=O)O1)C34O)O2` (stereo not given) was -10.3%.
On to `COc1ccc(/C=C/NC(=O)c2ccc(OC)cc2)cc1`, for which the activation is -1.95%.
The same measure, in the same setting: the value for `C=CCC1CCC(=O)N2CCCC12` (stereo not given) was -2.78%; that for `CC(C)(C)c1ccc(C(=O)C[N+]2(C)CCCc3ccccc32)cc1` (stereo not given) was -4.17%; that for `OCC1CCCN(c2nc3cc4c(cc3cc2CNCc2cccs2)OCO4)C1` (stereo not given) was -3.02%.
On to `Cc1cnc(-n2ncc(C(=O)N3CCN(C(C)C)CC3)c2-c2ccco2)nc1-c1ccc(F)cc1`, for which the activation was -4.71%.
Take `O=C(C(=O)N1CCOc2ccc(CN3CCN(Cc4ccccn4)CC3)cc2C1)c1ccccc1`: the activation was -4.17%.
Same read-out and setting: the value for `CCCS(=O)(=O)NCc1c(C)ncc2c1CCN(C(=O)c1ccc(F)c(F)c1)C2` was -4.76%.
The same measure, in the same setting: with `CO[C@H]1COC(=O)[C@@H](C)NC(=O)C/C=C\[C@@H](C)[C@H](OC)COC(=O)C/C=C\[C@@H]1C` the figure was -4.07%; with `C[C@@H]1CN(Cc2ccc3c(c2)CN(Cc2ccc(Oc4ncccn4)cc2)CCO3)C[C@H](C)O1`, -2.33%; with `O=c1cc(-c2ccc(O)cc2)oc2c([C@@H]3O[C@H](CO)[C@@H](O)[C@H](O)[C@H]3O)c(O)cc(O)c12`, -0.663%.
In the case of `Fc1ccc(Cl)cc1-c1nc(Nc2ccncc2)c2nccnc2n1`, the activation was -1.14%.
Turning to `CN1CCN(/[N+]([O-])=N/Oc2ccc([N+](=O)[O-])cc2[N+](=O)[O-])CC1`, the activation is 20.9%.
Still for that read-out and setting: the value for `Cc1cccc(CNC(=O)c2cnn(-c3nccc(-c4ccccc4F)n3)c2C2CC2)n1` was -2.43%.

For the origin of these results see PubChem BioAssay AID602332 (National Center for Advancing Translational Sciences (NCATS), 2012).
